Screening results deposited in PubChem by National Center for Advancing Translational Sciences (NCATS).
HT1080 IDH1KD tx: HT-1080 IDH1 knockdown cell toxicity (counter line) | HT-1080 IDH1 knockdown viability, ATP luminescence, 48 h | 2% of 360,000 active | AID 686971 | Potency, µM (titrated, usually from 46.1 µM), inactives show at the top dose activity, negative = toxicity, usual class: cytotoxic;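 note: potency is the fitted concentration of half-maximal effect; 0% = DMSO wells and -100% = cell-free medium wells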
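HT-1080-IDH1KD cells (IDH1 knocked down), 750/well in RPMI with 5% FBS, treated with compound 48 h at 37 degrees C. Viability by CellTiter-Glo luminescence, normalised to DMSO and no-cell wells; concentration-response curves classed.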
TDP1 cell CPT: DT40-hTDP1 cell growth loss with CPT; chicken DT40 Tdp1-/-;hTDP1 cells + 20 nM CPT, ATP luminescence, 48 h; Potency, µM (doses to about 46.2 µM), without a hit: at the highest dose activity change, negative = growth inhibition, actives largely listed as inhibitors; 12% of 420,000 active; note: potency is the fitted concentration of half-maximal effect; nearly all actives have a fitted effect of over 55% in size
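Cell growth measured by CellTiter-Glo luminescence after a minimum 48 h, 37 C compound exposure with 20 nM CPT in Tdp1-knockout DT40 cells stably expressing hTDP1, seeded 400/well; qHTS titration format.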
DT40 TDP1 no CPT: qHTS for Inhibitors of human tyrosyl-DNA phosphodiesterase 1 (TDP1): qHTS in cells in absence of CPT. DT40 Tdp1-/- hTDP1 cells, no CPT, ATP luminescence, 48 h. Potency, µM (titrated, usually from 46.2 µM), inactives show top-dose activity change, negative = growth inhibition, usual class: inhibitors. 15% of 420,000 active. AID 686978, 2013; note: potency is the fitted concentration of half-maximal effect; nearly all actives have a fitted effect of over 55% in size
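No-CPT arm: Tdp1-/-;hTDP1 DT40 cells (400/well) plus compounds, incubated ≥48 hr at 37 °C. Readout CellTiter-Glo luminescence.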
ELG1 repair inh: inhibitors of ELG1-dependent DNA repair in HEK293T cells | 2.3% of 330,000 active | Potency, µM (series often up to 46.1 µM), inactives show at the top dose activity change, negative = inhibition, usual class: inhibitors | AID 504467 | HEK293T ELG1-luciferase reporter, luminescence, 16 h; DNA damage induced by 5-fluorouridine; note: potency is the fitted concentration of half-maximal effect; nearly all actives have a fitted effect of over 55% in size
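Step one: seed 2,000 cells per well. Step two: pin-transfer compound or DMSO alongside 5-fluorouridine. Step three: incubate 16 hr, 37 °C, 5% CO2. Step four: add ONE-Glo, wait 30 min, read luminescence.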
IL1B secr inh: inhibitors of inflammasome signaling (IL-1 beta secretion). THP-1 LPS/ATP IL-1B secretion, AlphaLISA, 16 h; stronger effect = lower value. activity change, % at 57.5 µM. 4.7% of 360,000 active; in the data active = activity change below about -50%; inconclusive = mostly about -30% to -49%
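Secreted IL-1B measured by AlphaLISA bead assay after 16 h compound exposure of THP-1 cells; compounds (final up to 57.5 uM) added 1 h before LPS (250 ng/mL) and ATP (1.25 mM) stimulation; lower signal means less secretion.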
HT1080-NT tox: kills 2HG-producing HT-1080-NT fibrosarcoma cells | 1.6% of 360,000 active | AID 686970 | Potency, µM (titrated, usually from 46.1 µM), for the others: at the highest dose activity, negative = less viability, most hits filed as cytotoxic | HT-1080-NT fibrosarcoma viability, CellTiter-Glo ATP luminescence, 48 h;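 note: NT is the 2HG producing partner of a matched IDH1 knockdown line; potency is the fitted concentration of half-maximal effect; 0% = DMSO-treated cells and -100% = media-only wells without cells; nearly all actives have a fitted effect of over 55% in size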
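750 cells/well, RPMI + 5% FBS; 2 h settle, compound pin-transfer, 48 h at 37 degrees C. CellTiter-Glo 10 min RT, luminescence. Normalized to DMSO and media-only wells.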
Starred values were filed as active, the others as inactive; ? = inconclusive; . = not tested or not shown. Sampled rows, rich in hits. Any-hit rate of the full collection: about 19%. Unless noted, calls come from the whole dose curve; as a rule, active = well fitted curve in the direction sought with a large enough effect; inconclusive = small, poorly fitted or top-dose-only effect, or another doubt; inactive = no such curve, though single readings can be large; an effect the other way counts as inactive or inconclusive. Unless noted, % is set by controls: 0 for no effect and ±100 for the full control effect.

SMILES	HT1080 IDH1KD tx	TDP1 cell CPT	DT40 TDP1 no CPT	ELG1 repair inh	IL1B secr inh	HT1080-NT tox
O=C(c1ccc(S(=O)(=O)N2CCCCCC2)cc1)N1CCN(Cc2ccccc2)CC1	7%	-30%	-27%	?	?	-1%
CC(=O)n1cc([C@H]2C=C(C(=O)NCc3ccccc3)O[C@@H](OCCCCO)C2)c2ccccc21	-10%	?	?	-16%	5	2%
O=c1c(-c2ccc(Br)cc2)[n+]([O-])c2ccccc2n1OCc1ccccn1	15%	?	?	13%	27	4%
CC(C)NC(=O)CN1CCN(Cc2nc(C(c3ccccc3)c3ccccc3)no2)CC1	10%	-6%	-14%	-9%	0	13%
CCN(CC)c1nc(NC2CCN(C)CC2)c2cc(OC)c(OC)cc2n1	?	5.6µM*	10µM*	.	.	?
O=C(Nc1cc(F)ccc1F)C1CCN(C(=O)c2cnn(-c3ccccc3)c2-n2cccc2)CC1	.	?	26µM*	.	.	.
CCC(=O)N1c2ccccc2CC1C(=O)NCCN1CCN(c2cc(Cl)ccc2C)CC1 (centres undefined)	.	21µM*	?	.	.	.
Cc1c(/C(O)=C2/C(=O)C(=O)N(CCN3CCOCC3)C2c2ccccn2)cnn1-c1ccccc1 (centres undefined)	27%	10%	-12%	?	24	6%
COc1ccc(C(CC(=O)Nc2ccc(C)cn2)N2Cc3ccccc3C2=O)cc1 (centres undefined)	-12%	9%	?	0%	59	0%
COc1ccc(S(=O)(=O)c2c(C(=O)c3ccc(C)c(C)c3)cnc3ccc(C)cc23)cc1	.	7.3µM*	6.5µM*	.	.	.
CCNC(=O)N(C)C[C@H]1N[C@@](C)(C(=O)OC)[C@H]2C(=O)N(Cc3ccccc3)C(=O)[C@@H]12	14%	-1%	-1%	26%	1	15%
Cc1ccc(C)c(CN2C(=O)c3ccccc3S(=O)(=O)c3ccc(C(=O)N4CCN(c5ccccc5F)CC4)cc32)c1	.	-3%	-17%	.	.	.
COc1ccc(CNC(=O)CS(=O)(=O)Cc2nc(-c3cccc(OC)c3)oc2C)cc1	-14%	?	?	-3%	15	0%
CCc1ccc(CNc2ncnc3onc(-c4ccc(Cl)cc4)c23)cc1	.	-17%	16µM*	.	.	.
Cc1cccc2cc(CN(Cc3ccco3)C(=O)NC3CCCCC3)c(=O)[nH]c12	-2%	?	-29%	7.3µM*	?	-4%
COCc1ccc(CN2CCCC(CO)(Cc3ccccc3C)C2)o1 (centres undefined)	-7%	-8%	?	-5%	13	-8%
Cc1ccccc1C(=O)Nc1nnc(-c2ccco2)o1	-9%	21µM*	18µM*	?	-2	0%
Cc1ccc(Cl)cc1N1CCN(Cc2nc3c(c(=O)[nH]c(=O)n3C)n2Cc2ccccc2F)CC1	?	?	23µM*	?	?	?
CC(C)COc1ccc(C(=O)Nc2cc3nn(-c4ccccc4)nc3cc2Cl)cc1	.	1%	-1%	.	.	.
CC1(C(=O)NCc2ccc(C(F)(F)F)cc2)CCN1Cc1cc2ccccc2o1 (centres undefined)	?	21µM*	18µM*	.	-15	-18%
Cn1c(NCc2ccco2)nc2c1c(=O)n(Cc1ccc(Cl)cc1)c(=O)n2C	-18%	?	18µM*	?	-24	-23%
Cc1cccc(NC(=O)c2sc3nc(-c4ccccc4)cn3c2C)c1C	.	0.52µM*	?	.	.	.
CCc1ccccc1NC(=S)NN	.	.	.	-16%	.	.
NC(=O)CN1C(=O)C(=O)N(Cc2cccc(C(F)(F)F)c2)C1=O	1%	5%	11%	?	19	4%
COc1ccc(NC(=O)c2ccco2)cc1NC(=O)c1cccc(OC(C)C)c1	-8%	?	12µM*	?	-11	-15%
SMILES	HT1080 IDH1KD tx	TDP1 cell CPT	DT40 TDP1 no CPT	ELG1 repair inh	IL1B secr inh	HT1080-NT tox
COc1ccc(C(=O)NCC(C)(C)N2CCOCC2)cc1S(=O)(=O)N1CCCC1	-7%	-10%	-8%	13%	0	-3%
Cc1ccc(NC(=O)CSc2n[nH]c(-c3ccccn3)n2)cc1	?	5.8µM*	-79%	?	57	-15%
COc1ccc(Br)cc1C1NC(=O)c2c(sc3c2CCN(C)C3)N1 (centres undefined)	13%	-2%	-24%	5%	6	9%
Cc1ccc(-c2nc(NCc3ccco3)c3ccccc3n2)cc1	-15%	?	?	3%	5	?
Cc1ccc(NC(=O)C2CCCC2)cc1Cl	-15%	15%	-10%	.	-24	-7%
C=CCN1C(=O)/C(=C2/Sc3ccccc3N2CC)SC1=S	1%	-23%	-21%	3%	32	-1%
Cn1nc(C(C)(C)C)cc1C(=O)N1CCCCC1c1cc(C(=O)Nc2ccc3c(c2)OCO3)no1 (centres undefined)	?	18µM*	4.6µM*	.	18	-24%
